a7 integrin act: activators of alpha7 integrin expression for muscular dystrophy. alpha7betagal myoblasts, beta-gal FDG fluorescence, 48 h. 0.064% of 350,000 active. Potency, µM (doses to about 38.3 µM), inactives show at the top dose activation, usual class: activators;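 note: potency is the fitted concentration of half-maximal effect; 100% = response of the positive control SU9516; nearly all actives have a fitted effect of over 60% in size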
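Alpha7betagal+/- myoblasts (passage 13) were plated 16-24 hr, then exposed to compounds (1:260 dilution of DMSO stock) for 48 hours at 37C. After MPER lysis, β-galactosidase reporter activity was read as FDG fluorescence (ex 480/em 540) after 30 minutes.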
DRD3 agonist: agonists of human D3 dopamine receptor | max activation, % | 0.58% of 410,000 active | D3R DiscoveRx beta-arrestin cells, luminescence, 90 min; in the data active = max activation above about 30%; note: 0% is about no effect
Target sequence (P35462 whole entry, looked up): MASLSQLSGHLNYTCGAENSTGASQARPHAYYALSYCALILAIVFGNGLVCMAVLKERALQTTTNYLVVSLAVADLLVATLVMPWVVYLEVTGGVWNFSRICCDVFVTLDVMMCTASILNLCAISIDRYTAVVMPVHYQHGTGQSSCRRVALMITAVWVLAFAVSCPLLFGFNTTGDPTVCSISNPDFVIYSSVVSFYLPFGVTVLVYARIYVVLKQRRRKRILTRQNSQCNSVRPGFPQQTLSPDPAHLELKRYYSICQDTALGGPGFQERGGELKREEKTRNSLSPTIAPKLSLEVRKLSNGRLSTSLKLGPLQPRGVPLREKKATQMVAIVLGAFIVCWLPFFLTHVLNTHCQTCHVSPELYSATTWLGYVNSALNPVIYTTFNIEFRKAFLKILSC
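Cells at 1500/well, incubated overnight, then treated with pinned compounds (dopamine as control) for 90 min at 37 degrees C. DiscoveRx reagent added for 30 - 60 minutes at room temperature; luminescence read.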
IL-1B inflam inh: inflammasome signaling inhibition, IL-1 beta readout; 4.7% of 360,000 active; THP-1 LPS/ATP IL-1B secretion, AlphaLISA, 16 h; hits give low values; AID 743279; activity change, % at 57.5 µM; in the data active = activity change below about -50%; inconclusive = mostly about -30% to -49%; note: % is set by controls: 0 for no effect and ±100 for the full control effect
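Secreted IL-1B measured by AlphaLISA bead assay after 16 h compound exposure of THP-1 cells; compounds (final up to 57.5 uM) added 1 h before LPS (250 ng/mL) and ATP (1.25 mM) stimulation; lower signal means less secretion.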
ATXN viability: cell viability loss in ATXN counter-screen; 0.49% of 400,000 active; AID 651635; S2 cells (HEK-293 line with an ATXN2-luciferase reporter) viability, CellTiter-Fluor protease fluorescence, 24 h; Potency, µM (doses to about 56.7 µM), most hits filed as cytotoxic; note: potency is the fitted concentration of half-maximal effect; nearly all actives have a fitted effect of over 40% in size
ATXN2 expr inh: ATXN2 expression inhibition; HEK-293 ATXN2-luciferase reporter, luminescence, 24 h; Potency, µM (doses to about 57 µM), without a hit: at the highest dose activity change, negative = inhibition, usual class: inhibitors; 0.72% of 360,000 active; AID 1745845; note: potency is the fitted concentration of half-maximal effect; % is set by controls: 0 for no effect and ±100 for the full control effect; nearly all actives have a fitted effect of over 55% in size
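qHTS (up to 57 uM final) was run with 24 h compound exposure of reporter cells at 37 °C. Each well was multiplexed: SteadyGlo luminescence measured ATXN2-luciferase expression after a fluorogenic Gly-Phe-AFC viability readout (25 uM final).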
D3 antag: blocks the human D3 dopamine receptor; P35462; D3R cells, DiscoveRx beta-arrestin luminescence, antagonist mode; hits give low values; max response, negative = inhibition, %; 2.5% of 360,000 active; AID 652054; in the data active = max response below about -50%; inconclusive = no clear call, values can overlap the other calls; note: % is set by controls: 0 for no effect and ±100 for the full control effect
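Cells expressing the human receptor were seeded at 1500 cells/well, incubated overnight at 37 degrees C in 5% CO2, then exposed to library compounds with dopamine controls for 90 minutes at 37 degrees C before luminescent detection.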
* marks the source's active call; other numbers are inactive results; i = inactive; u = inconclusive; x = not tested or not shown; [ ] = remark or other dose. Sampled rows, rich in hits. Any-hit rate of the full collection: about 7%. Unless noted, calls come from the whole dose curve; as a rule, active = well fitted curve in the direction sought with a large enough effect; inconclusive = small, poorly fitted or top-dose-only effect, or another doubt; inactive = no such curve, though single readings can be large; an effect the other way counts as inactive or inconclusive.

SMILES	a7 integrin act	DRD3 agonist	IL-1B inflam inh	ATXN viability	ATXN2 expr inh	D3 antag
COC(=O)c1ccc(-n2c(C)cc(C(=O)CSc3cccc[n+]3[O-])c2C)cc1	-22%	16	11	u	-11%	12
CCC(=O)c1ccccc1OCCN1CCN(Cc2ccccc2)CC1	-10%	-18	-1	i	-22%	-84*
COc1ccccc1NC(=O)c1c(C)cc(C)nc1SCC(=O)Nc1ccc(C)c(C)c1	x	-4	x	x	x	x
COc1ccccc1CN1CC(C(=O)NCc2ccc(N3CCCC3=O)cc2)CCC1=O (stereo not drawn)	20%	-5	1	i	x	-14
CC(C)c1ccc(/C=N/NC(=O)c2ccccn2)cc1	13%	1	-53*	i	13µM*	-20
Cc1ccc(CNC(=O)c2[nH]c(C(F)(F)F)nc2-c2ccccc2)cc1	x	-12	20	i	-1%	-17
O=C(CSc1nc(=O)n(Cc2ccccn2)c2c1CCC2)Nc1ccc(F)cc1F	-13%	5	-19	i	13%	3
O=C1CCCCCC(=O)[C@H](O)C[C@H](c2ccccc2)O1	x	-1	47	i	-6%	0
Cc1cc(C)nc(/N=C(\N)Nc2ccc(CC(=O)OC(C)C)cc2)n1	-24%	16	-99*	i	-20%	10
O=C(O)C1CC=CCC1C(=O)N1CC=C(c2ccccc2)CC1 (stereo not drawn)	-46%	-12	28	i	-2%[11.3 µM]	-62*
COc1ccc(C(=O)N2CCCC(c3nc(-c4cccs4)no3)C2)cc1OC (stereo not drawn)	-16%	13	7	i	-6%	23
CCOc1ccc(-c2cc(C(=O)NCCc3ccc(Cl)cc3)c3ccccc3n2)cc1	x	11	x	i	7%	x
COc1ccc(/C=C/c2cc(C(F)(F)F)[nH]c(=O)n2)cc1OC	-46%	12	-96*	i	-19%	-16
CCC(C)(C)n1nnnc1C(c1cccc(C#N)c1)N1CCN(c2cc(C)ccc2C)CC1 (stereo not drawn)	43%	-8	24	i	-11%	-60*
COc1ccc(CN([C@H](CO)CC(C)C)S(=O)(=O)N(Cc2ccccc2)[C@H](CO)CC(C)C)cc1	-40%	14	-88*	x	u	33
O=C(Cc1ccc(NC(=O)C2CCN(C(=O)C3CCCCC3)CC2)cc1)Nc1cccc(C(=O)N2CCCCC2)c1	13%	15	-3	i	8%	0
CC(CCc1ccccc1)NC(=O)C1CCC1 (stereo not drawn)	13%	-20	6	x	-5%	-25
CCOc1ccccc1OCCOCCN1CCN(Cc2ccccc2)CC1	-3%	-19	-6	i	-38%[11.3 µM]	u
Cc1ccc(S(=O)(=O)N/N=C/c2ccc3nccnc3c2)cc1	12%	52*	0	i	-13%	u
O=C(O)c1cc(N/N=C/c2ccc3c(c2)OCCO3)ccc1Cl	u	-14	11	i	4.5µM*	3
O=C(c1ccc2c(c1)N(Cc1ccccc1F)C(=O)c1ccccc1S2(=O)=O)N1CCc2ccccc21	x	3	x	i	11%	x
O=C1CSC(c2ccccc2)N1c1cccnc1 (stereo not drawn)	0%	-6	12	i	-8%	-8
Cc1cc(C(=O)COC(=O)c2ccccc2O)c(C)n1CC1CCCO1 (stereo not drawn)	-39%	9	-7	i	0.35µM*	8
O=C(Nc1ccc(Br)cc1)c1cccc(S(=O)(=O)Nc2cnc3ccccc3c2)c1	-3%	15	u	i	-17%	-3
CNC(=O)N(O)C1N(/N=C/c2ccc(SC)cc2)C(=S)SC1(C)C (stereo not drawn)	7%	3	12	i	-10%	-9
SMILES	a7 integrin act	DRD3 agonist	IL-1B inflam inh	ATXN viability	ATXN2 expr inh	D3 antag
C/C(=N\O)c1cc(Cl)ccc1O	-1%	6	-26	i	x	2
Cc1ccc(C(=O)c2c3ccccc3[n+]([O-])n2[C@@H](C)C(N)=O)cc1	-20%	-16	25	u	23%	-64*
CCC1CCCCN1CCCNC(=O)c1ccc2c(c1)N(Cc1ccccc1)C(=O)c1ccccc1S2(=O)=O (stereo not drawn)	x	-4	x	x	x	x
C/C(=N\OCC(=O)OC(C)C(=O)Nc1ccc(C(N)=O)cc1)c1ccc2c(c1)OCO2 (stereo not drawn)	4.5µM*	1	1	i	2%	-2
COc1ccc(-c2cn3cccnc3n2)cc1NC(=O)Cc1ccccc1	x	-4	x	x	x	x
COc1ccc(NC(=O)C2(C)Cc3c(-c4ccc5c(c4)OCO5)ccnc3O2)cn1 (stereo not drawn)	x	-18	31	u	-13%	-53*
O=C1NC[C@@H](c2ccccc2)OC(=O)[C@H](Cc2ccc(F)cc2)C/C=C\C[C@@H]1CC(=O)N(CCO)Cc1ccccc1	-27%	-34	u	u	u	-67*
CCN1CCN(C(=O)c2ccc3c(c2)N(Cc2ccccc2)C(=O)c2ccccc2S3=O)CC1 (stereo not drawn)	-18%	-13	25	i	-3%	-56*
Cc1ccc(C(C(=O)NC2CCCC2)N2CCCC(C)C2)cc1 (stereo not drawn)	-12%	1	10	i	-4%	-2
O=c1ccc2[n+]([O-])c3ccc(O)cc3oc-2c1	0%	0	1	i	x	2
Cn1cnnc1SCc1ccc(C(=O)N/N=C(\CCC(=O)O)c2ccc(C(C)(C)C)cc2)cc1	13%	2	14	i	1%	-54*
COc1cc(C(=O)NCCN2CCN(C(=O)c3cc(OC)c(OC)c(OC)c3)CC2)cc(OC)c1OC	7%	2	0	i	3%	15
COc1ccc(C(c2nnnn2-c2ccc(OC)cc2)N2CCN(C/C=C/c3ccccc3)CC2)cc1 (stereo not drawn)	x	-14	-53*	u	-15%	-89*
CCc1nc2ccc(C(=O)N(C)CCN(C)C)cn2c1N(C)Cc1cc2ccccc2s1	x	-27	u	i	-22%	-69*
CCOC(=O)c1sc(=NC(=O)c2ccc(S(=O)(=O)N3CC(C)OC(C)C3)cc2)n(C)c1C (stereo not drawn)	8%	-5	14	i	-15%	-9
N#Cc1c(F)cccc1N1CCN(Cc2ccc3c(c2)OCO3)CC1	17%	-31	-14	i	-32%	-91*
CC(C)[C@H](NC(=O)N1CCn2c1nc1ccccc12)C(=O)NCc1ccccc1Cl	7%	2	2	i	x	-1
CCN(CC)c1ccc(C=Nc2ccccc2)c(O)c1	-5%	-3	27	i	4%	-54*
CN(C)C(CNC(=O)c1ccc(-c2ccccc2)cc1)c1ccccc1 (stereo not drawn)	-71%	-21	-54*	i	3%	-25
COC(=O)[C@@]1(Cc2ccc(F)cc2)[C@H]2C(CC(=O)C(=O)N3CCCC3)C(=O)C[C@H]2CN1C(=O)c1ccccc1 (stereo partly drawn)	x	3	-70*	u	u	14
CC(NC(=O)c1cc2ccccc2o1)c1cccs1 (stereo not drawn)	6%	6	u	i	23%	15
CCn1nnc(NC(=O)c2ccc([N+](=O)[O-])o2)n1	-53%	2	-78*	i	25%	-12

Screening data: PubChem, National Center for Advancing Translational Sciences (NCATS)
